Measured values: PubChem BioAssay AID623994 (NMMLSC, 2012)
Entries with a potency or affinity are not part of this list. Activity calls are given as the source filed them.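 Rule for the calls: active = compounds whose fitted concentration for half the maximal dye retention is below 100 µM; inactive = the rest.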

Biological target: Multidrug resistance protein CDR2 (Candida albicans (strain SC5314 / ATCC MYA-2876)) (UniProt P78595)
Experiment: CaCDR2 efflux pump inhibitors in yeast, dose response, S. cerevisiae AD1-8u, singleplex, Cherry Pick2 set (AID 623994)
Conditions: S. cerevisiae AD1-8u expressing CaCDR2, Nile Red efflux; series mostly up to 100 µM

Chain of Multidrug resistance protein CDR2 (Candida albicans (strain SC5314 / ATCC MYA-2876)) (P78595 whole entry, looked up): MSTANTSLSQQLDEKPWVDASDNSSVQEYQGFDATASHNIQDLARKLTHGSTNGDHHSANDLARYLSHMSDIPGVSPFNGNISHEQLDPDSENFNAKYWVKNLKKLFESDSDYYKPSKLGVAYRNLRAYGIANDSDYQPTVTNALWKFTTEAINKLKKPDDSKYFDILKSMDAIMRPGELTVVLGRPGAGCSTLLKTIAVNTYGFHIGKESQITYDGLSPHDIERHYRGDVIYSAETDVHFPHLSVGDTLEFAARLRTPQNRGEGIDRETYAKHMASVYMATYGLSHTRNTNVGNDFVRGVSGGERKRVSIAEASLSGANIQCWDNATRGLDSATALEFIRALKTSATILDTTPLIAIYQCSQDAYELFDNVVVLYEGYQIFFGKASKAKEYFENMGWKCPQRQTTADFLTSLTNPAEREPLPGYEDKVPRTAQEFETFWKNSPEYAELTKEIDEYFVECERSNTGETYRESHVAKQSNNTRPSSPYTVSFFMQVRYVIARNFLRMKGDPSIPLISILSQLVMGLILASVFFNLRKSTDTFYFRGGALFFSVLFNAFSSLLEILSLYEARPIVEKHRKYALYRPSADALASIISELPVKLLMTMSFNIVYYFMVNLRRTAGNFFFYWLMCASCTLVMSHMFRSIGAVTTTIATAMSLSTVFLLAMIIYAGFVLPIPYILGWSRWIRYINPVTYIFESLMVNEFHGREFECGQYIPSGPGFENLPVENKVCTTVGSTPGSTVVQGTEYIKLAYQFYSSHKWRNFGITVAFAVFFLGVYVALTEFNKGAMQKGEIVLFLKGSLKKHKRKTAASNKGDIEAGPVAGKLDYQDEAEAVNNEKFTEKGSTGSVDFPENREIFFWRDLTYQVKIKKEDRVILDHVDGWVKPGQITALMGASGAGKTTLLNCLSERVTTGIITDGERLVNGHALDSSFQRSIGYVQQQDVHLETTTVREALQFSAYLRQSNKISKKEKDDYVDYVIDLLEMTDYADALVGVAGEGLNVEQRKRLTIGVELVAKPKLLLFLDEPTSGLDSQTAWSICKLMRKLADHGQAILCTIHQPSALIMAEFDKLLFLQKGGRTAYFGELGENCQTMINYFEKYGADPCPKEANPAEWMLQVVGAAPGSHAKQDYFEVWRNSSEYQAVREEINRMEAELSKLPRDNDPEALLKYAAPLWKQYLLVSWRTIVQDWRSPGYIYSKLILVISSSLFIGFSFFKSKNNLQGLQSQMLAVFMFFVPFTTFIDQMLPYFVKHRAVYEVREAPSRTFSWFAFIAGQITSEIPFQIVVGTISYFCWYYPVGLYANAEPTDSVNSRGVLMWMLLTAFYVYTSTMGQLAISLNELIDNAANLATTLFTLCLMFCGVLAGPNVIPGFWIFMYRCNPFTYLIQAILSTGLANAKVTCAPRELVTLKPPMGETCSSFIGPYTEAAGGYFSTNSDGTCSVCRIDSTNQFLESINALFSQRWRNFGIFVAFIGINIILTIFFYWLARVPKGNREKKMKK

outcome, inactive:
COc1ccc2nc(NC(=O)c3cccs3)sc2c1, Cc1noc(C)c1C(=O)N1CCC2(CC1)Oc1ccc(F)cc1C(=O)C21CC(c2ccc(Cl)cc2)=NO1 (centres undefined), COc1ccc(C2CC(c3cccc(OC)c3)=NN2c2ccc(S(N)(=O)=O)cc2)cc1 (centres undefined), COc1ccc(S(=O)(=O)N(C)C[C@H]2Oc3c(NC(=O)NC4CCCCC4)cccc3C(=O)N([C@H](C)CO)C[C@@H]2C)cc1, Cc1ccc(O)c(C(=O)c2cnc3c(c2)CN(C)C(=O)N3)c1, O=C(C1CCCN(c2ncnc3c2nc2n3CCCCC2)C1)N1CCN(c2ccccc2F)CC1 (centres undefined), Cc1ccc(-c2c[n+](CC(=O)N3c4ccccc4Sc4ccccc43)c3n2CCC3)cc1, O=C(NCCc1ccc(Cl)cc1)C1CCC(CNc2nc(=S)[nH]c3ccccc23)CC1 (centres undefined), CC(C)C(=O)N1CCC2(CC1)Oc1ccc(Cl)cc1C(=O)C21CC(c2ccc(Cl)cc2)=NO1 (centres undefined), O=C(C1CCC(CNc2nc(=S)[nH]c3ccccc23)CC1)N1CCN(c2ccc(F)cc2)CC1 (centres undefined), COc1cccc(-c2sc3ccc(OC)cc3c2-c2ccc(OCCN3CCOCC3)cc2)c1, COc1ccc(C(=O)NC2CC(C)(C)Cc3c2cnn3-c2ccccc2)c(OC)c1 (centres undefined), O=C(c1ccc2c(c1)OCO2)N1CCC2(CC1)Oc1ccc(F)cc1C(=O)C21CC(c2ccc(Cl)cc2)=NO1 (centres undefined), COc1ccc(CCOC(=O)c2ccc(N)c([N+](=O)[O-])c2)cc1, COc1ccc(-c2c[n+](CC(=O)N3c4ccccc4Sc4ccccc43)c3n2CCC3)cc1, Cc1cccc(C2CC(c3ccccc3)=NN2c2ccc(S(N)(=O)=O)cc2)c1 (centres undefined), Cc1ccc(C2CC(c3ccccc3)=NN2c2ccc(S(N)(=O)=O)cc2)cc1 (centres undefined), NC1=NC[C@H](Cc2ccc(O)cc2)N1CCc1cc(C(F)(F)F)cc(C(F)(F)F)c1, CN1Cc2cc(C(=O)c3ccccc3O)cnc2NC1=O, CCCCNC(=O)C1CCC(CNc2nc(=S)[nH]c3ccccc23)CC1 (centres undefined), COc1ccc(OC)c2sc(NC(=O)c3ccc(Br)s3)nc12, COc1cc(OC)c2ccc(=O)oc2c1C(CCN1CCCCC1)c1ccc(N(C)C)cc1 (centres undefined), C[C@H](CO)N1C[C@H](C)[C@@H](CN(C)S(=O)(=O)c2ccccc2)Oc2c(NC(=O)Nc3ccccc3)cccc2C1=O, COc1ccc(C2CC(c3ccccc3)=NN2c2ccc(S(N)(=O)=O)cc2)cc1 (centres undefined), COc1cc(OC)c2ccc(=O)oc2c1C(CCN1CCCC(C)C1)c1ccc(N(C)C)cc1 (centres undefined), CCOc1cccc2sc(NC(=O)c3ccc(Br)s3)nc12, COc1cc(OC)c2c(-c3ccccc3)cc(=O)oc2c1C(CCN1CCCC(C)C1)c1ccc(N(C)C)cc1 (centres undefined), Cc1cccc2sc(N(CCCN(C)C)C(=O)c3ccc(Cl)s3)nc12, O=C(CSc1nnc(Cc2cccs2)n1Cc1ccco1)Nc1ccc(Br)cc1
